PubChem BioAssay (NCI)
Compounds without any hit were thinned out: in the full panel of roughly 83,000, 20% have a hit.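 In brief: 96-well plates, 48 h treatment, single concentration, percent growth endpoint.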 Values without a mark were called inactive. Activity calls are given as the source filed them. How the source made its calls: active means growth percent below 10; inactive means the rest.

Columns and labels:
Experiment in all cases: NCI-60 one-dose screen, 48 h (100 = growth as untreated, 0 = no growth, -100 = all killed)
Conditions in all cases: 10 µM unless noted
DU-145 prostate = tested on: DU-145 prostate
K-562 leukemia = tested on: K-562 leukemia
MALME-3M melanoma = tested on: MALME-3M melanoma
MDA-MB-231 breast = tested on: MDA-MB-231 breast
RXF 393 renal = tested on: RXF 393 renal
SF-268 CNS = tested on: SF-268 CNS
SF-295 CNS = tested on: SF-295 CNS
SF-539 CNS = tested on: SF-539 CNS
UACC-257 melanoma = tested on: UACC-257 melanoma
M14 melanoma = tested on: M14 melanoma
HCT-15 colon = tested on: HCT-15 colon
HT29 colon = tested on: HT29 colon
SNB-75 CNS = tested on: SNB-75 CNS
SNB-19 CNS = tested on: SNB-19 CNS
U251 CNS = tested on: U251 CNS
PC-3 prostate = tested on: PC-3 prostate
SK-MEL-5 melanoma = tested on: SK-MEL-5 melanoma
UACC-62 melanoma = tested on: UACC-62 melanoma
LOX IMVI melanoma = tested on: LOX IMVI melanoma
SK-MEL-28 melanoma = tested on: SK-MEL-28 melanoma

Row | Compound | growth (DU-145 prostate) | growth (K-562 leukemia) | growth (MALME-3M melanoma) | growth (MDA-MB-231 breast) | growth (RXF 393 renal) | growth (SF-268 CNS) | growth (SF-295 CNS) | growth (SF-539 CNS) | growth (UACC-257 melanoma) | growth (M14 melanoma) | growth (HCT-15 colon) | growth (HT29 colon) | growth (SNB-75 CNS) | growth (SNB-19 CNS) | growth (U251 CNS) | growth (PC-3 prostate) | growth (SK-MEL-5 melanoma) | growth (UACC-62 melanoma) | growth (LOX IMVI melanoma) | growth (SK-MEL-28 melanoma)
1 | CCCCCCN1C(=O)CN=C1Nc1ccc2cc3ccc(NC4=NCC(=O)N4CCCCCC)cc3nc2c1 | 40.5% | -12.1% (active) | 71.5% | 30.7% | 11.6% | 47.5% | 82.7% | 76.6% | 103% | 68.2% | 49% | 15.5% | 61.7% | 48.4% | 22.1% | 51% | 82.6% | 82.6% | -41.8% (active) | 85.9%
2 | Oc1c(CCl)cc(Cl)cc1Cc1cc(Cl)cc(Cc2cc(Cl)cc(CCl)c2O)c1O | 44% | 7.26% (active) | 27.9% | 40.2% | 45.4% | 17.1% | 62.7% | 40.7% | 36.1% | 27.1% | 12.8% | 56.9% | 56.8% | 27.6% | 31.7% | 17.9% | -1.94% (active) | 4.56% (active) | 47.7% | 30%
3 | C=C1C(=O)O[C@H]2[C@H]1CC/C(COC(=O)c1c[nH]c3ccccc13)=C\CC[C@@]1(C)O[C@@H]21 | -68.6% (active) | -16.1% (active) | -73.7% (active) | -68.8% (active) | -90.6% (active) | -40.8% (active) | 50.2% | -61.3% (active) | -58.8% (active) | -64.7% (active) | -69.5% (active) | -59.8% (active) | -2.2% (active) | -40.3% (active) | -81.2% (active) | -52.1% (active) | -98.2% (active) | -69.1% (active) | -94.8% (active) | -63.8% (active)
4 | COc1ccc2c(c1)OC13Oc4cc(OC)ccc4C=C1CCCCC3=C2 | 104% | 88.7% | 97.9% | 93.8% | 87.5% | 90.7% | 96.8% | 98.4% | 78.6% | 90.4% | 92.6% | 71.5% | 89.8% | 106% | 89.7% | 69.6% | 91.5% | 89.4% | 99.8% | 111%
5 | CC(C)NS(=O)(=O)c1cccc(-c2ccc3c(=O)n(CCCN)c4c(c3c2)C(=O)c2ccccc2-4)c1 | 107% | 88.3% | 118% | 108% | 109% | 98.2% | 104% | 104% | 110% | 115% | 102% | 89.6% | 82.3% | 111% | 104% | 102% | 98.8% | 108% | 94.4% | 110%
6 | FC(F)(F)c1ccc2c(Nc3cccc(C4CC(c5ccccc5)=NN4c4ccc(Cl)cc4)c3)ccnc2c1 (stereo not given) | 47.7% | 6.6% (active) | 83% | 68% | 74.2% | 50.8% | 57.8% | 86.9% | 73.8% | 41.2% | 5.61% (active) | 19% | 70% | 41.4% | 29.3% | 34% | 75.1% | 49.4% | -53.9% (active) | 48.6%
7 | C=C(C)[C@@H]1CC[C@]2(C(=O)OCCCC[P+](c3ccccc3)(c3ccccc3)c3ccccc3)CC[C@]3(C)[C@H](CC[C@@H]4[C@@]5(C)CC[C@H](OC(=O)C(Cl)Cl)C(C)(C)[C@@H]5CC[C@]43C)[C@@H]12 | 14.4% | -35.9% (active) | -85.7% (active) | -49.8% (active) | -80.8% (active) | -15.7% (active) | -76.9% (active) | -44.2% (active) | -61% (active) | -56.1% (active) | -8.59% (active) | 3% (active) | -46.6% (active) | 11% | -37.1% (active) | -26.2% (active) | -99.4% (active) | -43.2% (active) | -93.7% (active) | -63.4% (active)
8 | COc1ccc(-c2cc(-c3nnc(SCC(=O)Nc4ccc(C(C)=O)cc4)o3)c3ccccc3n2)cc1 | 6.34% (active) | 35.2% | -52.7% (active) | -23.9% (active) | -4.69% (active) | 33.8% | 42.5% | 12.3% | 68.3% | 5.23% (active) | 23.3% | 38.9% | -5.55% (active) | 13.8% | -68.6% (active) | 6.81% (active) | 5.12% (active) | 25.8% | 4.15% (active) | 42.7%
